Assay results taken from PubChem BioAssay (NCI).
Compounds without any hit were thinned out: in the full panel of roughly 83,000, 20% have a hit.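 Interpretation: 100, growth as untreated; towards 0, rising growth inhibition; 0, no net growth; 0 to -100, cell death. Compounds scoring below 10 were considered active.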 The source made the active and inactive calls.

Columns and labels:
Experiment in all cases: NCI-60 one-dose screen, 48 h (100 = growth as untreated, 0 = no growth, -100 = all killed)
Settings in all cases: 10 µM unless noted
DU-145 prostate = system: DU-145 prostate
K-562 leukemia = system: K-562 leukemia
MALME-3M melanoma = system: MALME-3M melanoma
MDA-MB-231 breast = system: MDA-MB-231 breast
RXF 393 renal = system: RXF 393 renal
SF-268 CNS = system: SF-268 CNS
SF-295 CNS = system: SF-295 CNS
SF-539 CNS = system: SF-539 CNS
UACC-257 melanoma = system: UACC-257 melanoma
M14 melanoma = system: M14 melanoma

Measured: growth

CCOC(=O)C1=C(CC(O)c2ccc(OC)cc2OC)NC(=O)NC1c1ccccc1 (stereo not given)
inactive: DU-145 prostate 110% | K-562 leukemia 56.1% | MALME-3M melanoma 93.8% | MDA-MB-231 breast 99.4% | RXF 393 renal 120% | SF-268 CNS 109% | SF-295 CNS 109% | SF-539 CNS 95.1% | UACC-257 melanoma 102% | M14 melanoma 109%

O=C(Cn1nc(-c2cccc3ccccc23)ccc1=O)NCc1cccc(Cl)c1
inactive: DU-145 prostate 55.7% [50 µM] | K-562 leukemia 20.4% [50 µM] | MALME-3M melanoma 70.5% [50 µM] | MDA-MB-231 breast 55% [50 µM] | RXF 393 renal 37.7% [50 µM] | SF-268 CNS 52.9% [50 µM] | SF-295 CNS 18.7% [50 µM] | SF-539 CNS 58.3% [50 µM] | UACC-257 melanoma 44.2% [50 µM] | M14 melanoma 34% [50 µM]

COc1ccc2c(c1)C(C)Cc1c(ncnc1-n1cnc3cc(C)ccc31)N2C (stereo not given)
inactive: DU-145 prostate 10.2% | MALME-3M melanoma 78.7% | MDA-MB-231 breast 28.9% | RXF 393 renal 35.7% | SF-268 CNS 26% | SF-539 CNS 10.7% | UACC-257 melanoma 47.3%
active: K-562 leukemia 7.68% | SF-295 CNS 6.97% | M14 melanoma 8.87%

CCN1CCN(CCNc2nccc(-c3c(-c4ccc(F)c(O)c4)nc4occn34)n2)S1(=O)=O
inactive: DU-145 prostate 26.8% | K-562 leukemia 10.3% | MALME-3M melanoma 26.4% | MDA-MB-231 breast 73.2% | RXF 393 renal 25.8% | SF-268 CNS 28% | SF-295 CNS 28.9% | SF-539 CNS 75.9% | UACC-257 melanoma 43.6% | M14 melanoma 21.6%

COCCOC(C)C(/C=N/NC(N)=S)=N/NC(N)=S (stereo not given)
inactive: DU-145 prostate 102% | K-562 leukemia 37.6% | MALME-3M melanoma 94.3% | MDA-MB-231 breast 68% | RXF 393 renal 97.2% | SF-268 CNS 83.4% | SF-295 CNS 76.2% | SF-539 CNS 91.9% | UACC-257 melanoma 34.5% | M14 melanoma 65.5%

CNC(=O)c1cc(Oc2ccc3c(c2)sc2nc(-c4ccc(NC(=O)[C@@H](NC(=O)OC)C(C)C)cc4)cn23)ccn1
inactive: DU-145 prostate 84.8% | K-562 leukemia 47.3% | MALME-3M melanoma 49.4% | MDA-MB-231 breast 71.9% | RXF 393 renal 85.3% | SF-268 CNS 82.5% | SF-295 CNS 68.7% | SF-539 CNS 88.2% | UACC-257 melanoma 59.5% | M14 melanoma 64.1%

CCCCCc1ccc(S(=O)(=O)Nc2ccc3nc(N)oc3c2)cc1
inactive: DU-145 prostate 74.2% | K-562 leukemia 27.9% | MALME-3M melanoma 89.8% | MDA-MB-231 breast 64.3% | RXF 393 renal 77.4% | SF-268 CNS 51.1% | SF-295 CNS 30.8% | SF-539 CNS 71.3% | UACC-257 melanoma 34.4% | M14 melanoma 73.1%

COc1ccccc1/C=C/C(=O)Nc1ccc(F)cc1
inactive: DU-145 prostate 98.6% | K-562 leukemia 84.8% | MALME-3M melanoma 95.9% | MDA-MB-231 breast 88.6% | RXF 393 renal 102% | SF-268 CNS 99.7% | SF-295 CNS 96% | SF-539 CNS 101% | UACC-257 melanoma 99.4% | M14 melanoma 96.7%

COC(=O)c1ccc2c(c1)c1c(C)c3cnccc3c(C)c1n2C
active: DU-145 prostate -4.07% | K-562 leukemia 1.64% | MALME-3M melanoma -73.7% | MDA-MB-231 breast -16.7% | RXF 393 renal -76.1% | SF-268 CNS 3.86% | SF-295 CNS -10.5% | SF-539 CNS -37.5% | UACC-257 melanoma -41.4% | M14 melanoma -88.6%

O=C(c1cccc(N2CCOCC2)n1)c1c[nH]c2ccccc12
inactive: DU-145 prostate 99.8% | K-562 leukemia 103% | MALME-3M melanoma 95.1% | MDA-MB-231 breast 80.2% | RXF 393 renal 99% | SF-268 CNS 94.1% | SF-295 CNS 100% | SF-539 CNS 88.9% | UACC-257 melanoma 87.7% | M14 melanoma 94.8%

C=C1C(=O)O[C@H]2[C@H]1CC/C(COC(=O)NCc1ccc(Cn3c(=O)sn(-c4ccccc4)c3=O)cc1)=C\CC[C@@]1(C)O[C@@H]21
inactive: DU-145 prostate 23.3% | MDA-MB-231 breast 47.2% | SF-268 CNS 46.6% | SF-295 CNS 108% | SF-539 CNS 29% | UACC-257 melanoma 68.3% | M14 melanoma 14.4%
active: K-562 leukemia 1.19% | MALME-3M melanoma -9.16% | RXF 393 renal 6.99%

O=c1oc2c(cnc3ccccc32)cc1-c1cccc(Cl)c1
inactive: DU-145 prostate 108% | K-562 leukemia 89% | MALME-3M melanoma 103% | MDA-MB-231 breast 97.6% | RXF 393 renal 112% | SF-268 CNS 98.8% | SF-295 CNS 101% | SF-539 CNS 95.2% | UACC-257 melanoma 101% | M14 melanoma 112%

N#CC1=C(N)Oc2c(sc3c(F)cccc23)C1c1ccc([N+](=O)[O-])cc1 (stereo not given)
active: DU-145 prostate 3.51% | K-562 leukemia 1.99% | MALME-3M melanoma -24.3% | MDA-MB-231 breast -66.2% | RXF 393 renal -57.3% | SF-268 CNS -23.1% | SF-295 CNS -70.3% | SF-539 CNS -79.2% | UACC-257 melanoma -17.2% | M14 melanoma -50.9%

Cc1ccc2c(c1)nc(C)n2-c1ncnc2c1CC(C)c1cc(O)ccc1N2C (stereo not given)
inactive: DU-145 prostate 42.1% | K-562 leukemia 14.8% | MALME-3M melanoma 48.9% | MDA-MB-231 breast 50.8% | RXF 393 renal 10.7% | SF-268 CNS 44.1% | SF-295 CNS 11.1% | SF-539 CNS 28.7% | UACC-257 melanoma 17.9% | M14 melanoma 15%

CSc1nc(-c2ccco2)c(C#N)c(=O)n1C
inactive: DU-145 prostate 106% | K-562 leukemia 101% | MALME-3M melanoma 88.8% | MDA-MB-231 breast 107% | RXF 393 renal 112% | SF-268 CNS 106% | SF-295 CNS 97.9% | SF-539 CNS 89.7% | UACC-257 melanoma 96.9% | M14 melanoma 108%

CC(C)(C)OC(=O)CN1CCc2c(sc3ncnc(N4CCN(c5ccc(F)cc5)CC4)c23)C1
inactive: DU-145 prostate 90.1% | K-562 leukemia 87.7% | MALME-3M melanoma 90.6% | MDA-MB-231 breast 75.7% | RXF 393 renal 92.2% | SF-268 CNS 81.9% | SF-295 CNS 104% | SF-539 CNS 81.6% | UACC-257 melanoma 97.7% | M14 melanoma 98.4%

Cc1ccc(S(=O)(=O)OC[C@]23CCC(C)(C)C[C@H]2C2=CC[C@@H]4[C@@]5(C)CCCNC(C)(C)[C@@H]5CC[C@@]4(C)[C@]2(C)CC3)cc1
active: K-562 leukemia -20%
inactive: DU-145 prostate 37.9% | MALME-3M melanoma 95.8% | MDA-MB-231 breast 45.6% | RXF 393 renal 67.9% | SF-268 CNS 69.6% | SF-295 CNS 104% | SF-539 CNS 74.8% | UACC-257 melanoma 97.4% | M14 melanoma 80.7%

Cc1cc(O)c(=O)cc2c1C[C@H]1CC(C)(C)/C=C/C[C@]3(C)Oc4cc(=O)c(O)cc(C)c4C[C@H]3C[C@H](O)[C@@]1(C)O2
active: K-562 leukemia 1.9% | MALME-3M melanoma 0.782% | SF-295 CNS 3.52% | SF-539 CNS 6.95% | UACC-257 melanoma -6.56% | M14 melanoma -34%
inactive: DU-145 prostate 22.3% | MDA-MB-231 breast 13.5% | RXF 393 renal 19.8% | SF-268 CNS 18.5%

CCOC(=O)C1=C(CCl)N(C)C(=O)NC1c1ccc2c(c1)OCO2 (stereo not given)
inactive: DU-145 prostate 33.4% | K-562 leukemia 16.7% | MALME-3M melanoma 65% | MDA-MB-231 breast 65.3% | RXF 393 renal 41.3% | SF-268 CNS 91.6% | SF-295 CNS 95.1% | SF-539 CNS 32.5% | UACC-257 melanoma 59.5% | M14 melanoma 42.1%

COc1ccc(C(c2cc(OC)c(OC)c(OC)c2)N2CCCCC2)cc1 (stereo not given)
inactive: DU-145 prostate 64.2% | K-562 leukemia 18% | MALME-3M melanoma 55.3% | MDA-MB-231 breast 53.1% | RXF 393 renal 26% | SF-268 CNS 47.2% | SF-295 CNS 18.7% | SF-539 CNS 27.7% | UACC-257 melanoma 54.9% | M14 melanoma 23.3%

Clc1ccc2nn3c4ccccc4c(OCCN4CCOCC4)nc3c2c1
inactive: DU-145 prostate 98.9% | K-562 leukemia 88.2% | MALME-3M melanoma 134% | MDA-MB-231 breast 81.4% | RXF 393 renal 79.3% | SF-268 CNS 91.8% | SF-295 CNS 93.9% | SF-539 CNS 91.6% | UACC-257 melanoma 107% | M14 melanoma 122%

CCOC(=O)NCCCC(=O)NCCc1ccccc1
inactive: DU-145 prostate 103% | K-562 leukemia 106% | MALME-3M melanoma 103% | MDA-MB-231 breast 108% | RXF 393 renal 101% | SF-268 CNS 101% | SF-295 CNS 104% | SF-539 CNS 106% | UACC-257 melanoma 103% | M14 melanoma 102%

CCN(CC)CCOc1ccc(Nc2ncc3cc(-c4c(Cl)cccc4Cl)c(=O)n(CCOC)c3n2)cc1
active: DU-145 prostate -13.8% | K-562 leukemia 5.78% | MDA-MB-231 breast -73.2% | RXF 393 renal -64.4% | SF-268 CNS -9.68% | SF-539 CNS -75.7% | M14 melanoma -6.68%
inactive: MALME-3M melanoma 10.6% | SF-295 CNS 25.7% | UACC-257 melanoma 12.9%

O=C1C=C(SCCO)C(=O)c2ccccc21
active: DU-145 prostate -96.7% | K-562 leukemia -38.4% | MALME-3M melanoma -68.1% | SF-295 CNS -77.4% | SF-539 CNS -77.1% | M14 melanoma -86.5%
inactive: MDA-MB-231 breast 40.2% | RXF 393 renal 42.4% | SF-268 CNS 27.2% | UACC-257 melanoma 66.7%
